# According to PubChem BioAssay (NCATS):
# Inconclusive results are not listed. Values without a mark were called inactive. Activity calls are given as the source filed them. The call rests on the fitted dose curve; in most records, active means well fitted inhibition curve with a large enough effect; inconclusive means small, poorly fitted or top-dose-only effect; inactive means flat fitted curve, though single readings scatter.
# System: HaCat
# Assay: Cytotoxic Profiling of Annotated Libraries Using Quantitative High-Throughput Screening (AID 1296008); further: nearly all actives have a fitted effect of over 60% in size
# Conditions: Five cell lines viability, CellTiter-Glo ATP luminescence, 48-72 h; max response: active compounds read low
# Outline: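 Cells exposed to compounds for 48 or 72 hr at 37 degrees Celsius. Viability read as ATP-coupled luminescence with CellTiter-Glo after 10 min at room temperature.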
# On the % scale 0 is the no-effect control and ±100 the full control effect; potency means the concentration at half of the fitted maximal effect.
SMILES,max response [%],outcome,Potency
CC1=C(CCC(C)CC(=O)O)[C@@]2(C)CCCC(C)(C)C2CC1=O (some centres undefined),-7.07,,
O=C1CCC=CC1(O)C(=O)OCc1ccccc1O[C@@H]1O[C@H](CO)[C@@H](O)[C@H](O)[C@H]1O (some centres undefined),-22.3,,
COc1ccc(CCO[C@@H]2O[C@H](CO[C@@H]3OC[C@H](O)[C@H](O)[C@H]3O)[C@@H](O)[C@H](O)[C@H]2O)cc1,-19,,
C[C@@H]1O[C@@H](O[C@H]2[C@H](O)[C@@H](O)[C@H](OC3CCC4(C)C5CCC(C)(C(CO)OC6OC(CO)C(O)C(O)C6O)CC5=CCC4C3(C)C)O[C@@H]2CO)[C@H](O)[C@H](O)[C@H]1O (some centres undefined),-0.0812,,
COc1cc(O)cc(C)c1C(=O)O[C@H]1[C@@H](OC(C)=O)[C@H](n2ccc(=O)[nH]c2=O)O[C@@H]1CO,-17.4,,
CC12CCC(OC3OC(CO)C(O)C(OC4OC(CO)C(O)C(O)C4O)C3O)CC1CCC1C2CCC2(C)/C(=C3/COC(=O)C3)CCC12O (centres undefined),-0.083,,
C[C@@H]1O[C@@H](O[C@H]2[C@@H](OC(=O)[C@]34CCC(C)(C)CC3C3=CCC5[C@@]6(C)C[C@H](O)[C@H](O[C@@H]7O[C@H](C(=O)O)[C@@H](O)[C@H](O)[C@H]7O)[C@@](C)(C(=O)O)C6CC[C@@]5(C)[C@]3(C)CC4)OC[C@H](O)[C@@H]2O)[C@H](O)[C@H](O)[C@H]1O[C@@H]1OC[C@@H](O)[C@H](O)[C@H]1O (some centres undefined),-1.2,,
CC1(C(=O)O)CCCC2(C)C3=CCC4CC3(CCC12)CC4CO (centres undefined),2.08,,
COc1cc2c(cc1OC)[C@@H]1[C@H](O)[C@@H](OC)C=C3CCN(C2)[C@H]31,-24.8,,
CC(=O)OC[C@]12[C@H](OC(C)=O)C(=O)[C@@H]3[C@@H](OC(C)=O)[C@@]14O[C@@]3(C)COC(=O)c1cccnc1[C@@H](C)[C@H](C)C(=O)O[C@@H]([C@H](O)[C@@H]2OC(C)=O)[C@]4(C)O,-0.606,,
COC(=O)Cc1cc2c(c([N+](=O)[O-])c1)N(C(=O)CC[C@H](N)C(=O)O)CC2,-29.1,,
O=C(NCc1cccc(O)c1)c1cc2cc(F)ccc2[nH]1,-7.37,,
Cc1ccc(F)cc1C(=O)Nc1ccc(C(=O)N2Cc3cccn3Cc3ccccc32)c(Cl)c1,-26.5,,
COc1ccc([C@@H]2OC[C@H]3[C@@H]2CO[C@@H]3c2ccc(OC3OC(CO)C(O)C(O)C3O)c(OC)c2)cc1OC (some centres undefined),-0.266,,
C/C=C/c1ccc2c(c1)[C@@H](C)[C@H](c1ccc(O)cc1)O2,,inactive,
C=C1C(=O)OC2CC3(C)C(CC12)C(C)=CC(O)C3OC(C)=O (centres undefined),3.89,,
CCCOC(c1cc2nccc(C(=O)O)c2[nH]1)c1ccccc1Cl (centres undefined),-2.87,,
CC(=O)O[C@]1(C(C)=O)CC[C@H]2[C@@H]3C[C@H](C)C4=CC(=O)C=C[C@]4(C)[C@@]3(F)[C@@H](O)C[C@@]21C,3.64,,
CC(C)CNCc1ccc(-c2ccccc2S(=O)(=O)N2CCCC2)cc1,-12.3,,
OC[C@H]1O[C@@H](Oc2ccccc2)[C@H](O)[C@@H](O)[C@@H]1O,3.54,,

SMILES,max response [%],outcome,Potency
OCC1OC(Oc2cc(O)cc(/C=C/c3ccc(O)cc3)c2)C(O)C(O)C1O (centres undefined),,inactive,
C/C1=C\CC[C@]2(C)O[C@@H]2[C@H](O)[C@H](C(C)C)[C@H](OC(=O)/C=C/c2ccccc2)C1,-5.06,,
CC1=CC2C(CC1OC1OC(CO)C(O)C(O)C1O)C(C)CC(=O)C2C(C)C (centres undefined),-4.3,,
COC(=O)c1ccc(OC(CO)C(O)c2ccc(O)c(OC)c2)c(OC)c1 (centres undefined),1.74,,
COc1ccc(/C=C/C(=O)O[C@@H]2[C@@H](O)[C@H](C)O[C@@H](O[C@H]3[C@@H]4C=CO[C@@H](O[C@H]5O[C@@H](CO)[C@H](O)[C@@H](O)[C@@H]5O)[C@@H]4[C@@]4(CO)O[C@@H]34)[C@@H]2OC(C)=O)cc1,3.75,,
COc1cc2c(cc1OC)CC(=O)N(CCCNC[C@H]1Cc3cc(OC)c(OC)cc31)CC2,-2.44,,
COC1CC(OC2CCC3(C)C(=CCC4C3C(OC(C)=O)C(OC(=O)/C=C/c3ccccc3)C3(C)C(C(C)O)CCC43O)C2)OC(C)C1OC1CC(OC)C(OC2OC(C)C(OC3OC(CO)C(O)C(O)C3O)C(OC)C2O)C(C)O1 (centres undefined),0.93,,
CC1=C(C(=O)O)/C(=C\CO[C@@H]2O[C@H](CO)[C@@H](O)[C@H](O)[C@H]2O)C(OC(=O)/C=C/c2ccc(O)cc2)C1 (some centres undefined),-26,,
O=C(CCc1ccccc1)N1CCC(O)(Cn2cnc3cc(Cl)ccc3c2=O)CC1,-6.79,,
C[C@@H]1O[C@@H](O[C@@H]2[C@@H](O)[C@H](O[C@H]3CC[C@@]4(C)C(CC[C@]5(C)C4CC=C4[C@@H]6CC(C)(C)CC[C@]6(C(=O)O[C@@H]6O[C@H](CO)[C@@H](O)[C@H](O)[C@H]6O)CC[C@]45C)C3(C)C)O[C@H](C(=O)O)[C@H]2O)[C@H](O)[C@H](O)[C@H]1O (some centres undefined),,inactive,
c1ccc(N2CCN(CCc3nn[nH]n3)CC2)cc1,-17.8,,
C=C[C@@](C)(O)CC/C=C(\C)C(=O)O[C@@H]1[C@@H]2O[C@]2(C)[C@H]2[C@H](O[C@@H]3O[C@H](CO)[C@@H](O)[C@H](O)[C@H]3O)OC=C[C@@]12O,-5.52,,
CNC(=O)c1ccccc1Nc1nc(Nc2ccc(N3CCNCC3)cc2)ncc1Cl,,,9.2 nM (active)
CCCC(=O)C1CCN(c2ncnc3c2CN(C(=O)c2ccc(-c4ccccc4)cc2)CC3)CC1,-5.72,,
CC(C)[C@H]1CC[C@@]2(O)COC(=O)[C@H]2[C@@H]1/C=C(\CO)C(=O)O,-2.34,,
C[C@@H]1O[C@@H](O[C@@H]2CO[C@@H](O[C@H]3CC[C@@]4(C)C(CC[C@]5(C)C4CC=C4[C@@H]6CC(C)(C)CC[C@]6(C(=O)O[C@@H]6O[C@H](CO)[C@@H](O)[C@H](O)[C@H]6O)CC[C@]45C)[C@]3(C)CO)[C@H](O)[C@H]2O[C@@H]2O[C@H](CO)[C@@H](O)[C@H](O)[C@H]2O)[C@H](O)[C@H](O)[C@H]1O (some centres undefined),-0.513,,
COc1cc(OC)c(/C=C/S(=O)(=O)Cc2ccc(OC)c(NCC(=O)O)c2)c(OC)c1,,inactive,
COc1ccc(CC2NCCc3c2[nH]c2ccc(C)cc32)cc1OC (centres undefined),-6.85,,
C=CC[C@]12C[C@@H](OC)C(=O)C(OC)=C1O[C@@H](c1cc(OC)c3c(c1)OCO3)[C@@H]2C,-13.8,,
